Bioassay records from PubChem.
IP6K1 inh – inhibitors of human IP6K1; Q92551; IP6K1 kinase, ADP-Glo luminescence, 2 h; hits give low values; activity change, % (series mostly up to about 58 µM); hit rate 0.81% among 140,000; in the data active = activity change below about -25%
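ADP-Glo luminescence measures ADP made by human IP6K1 during a 2 h RT reaction with ATP/IP6 (mix at 1.3 mM/130 uM); top library doses 57.5 and 19.1 uM final.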
GPT2 inh – GPT2 alanine aminotransferase inhibition; Q8TD30; Recombinant GPT2, coupled pyruvate oxidase/HRP Amplex Red fluorescence; Potency, µM (doses to about 57.7 µM), hits mostly inhibitors; hit rate 0.25% among 100,000; AID 1671188; note: nearly all actives have a fitted effect of over 60% in size
Target sequence (Q8TD30 whole entry, looked up): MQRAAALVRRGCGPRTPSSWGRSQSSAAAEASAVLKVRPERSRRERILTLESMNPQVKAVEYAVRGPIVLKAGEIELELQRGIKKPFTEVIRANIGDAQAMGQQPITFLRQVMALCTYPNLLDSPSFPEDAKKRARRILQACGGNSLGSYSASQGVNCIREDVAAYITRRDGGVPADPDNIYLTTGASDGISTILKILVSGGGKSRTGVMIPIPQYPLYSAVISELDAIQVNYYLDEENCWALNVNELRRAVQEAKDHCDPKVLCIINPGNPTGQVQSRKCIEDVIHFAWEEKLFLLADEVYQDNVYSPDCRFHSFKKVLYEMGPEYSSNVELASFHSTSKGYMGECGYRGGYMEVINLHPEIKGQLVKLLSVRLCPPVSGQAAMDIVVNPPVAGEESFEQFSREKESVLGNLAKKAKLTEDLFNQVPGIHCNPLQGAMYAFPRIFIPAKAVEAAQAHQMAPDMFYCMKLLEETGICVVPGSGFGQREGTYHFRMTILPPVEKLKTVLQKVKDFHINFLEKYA
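Fluorescence of coupled pyruvate oxidase/HRP/Amplex Red system (50uM Amplex, 30 min, dark) reports pyruvate formed by GPT2. Enzyme reaction: 10ng/uL GPT2, 2mM L-alanine, 250uM a-KG, 30 min room temperature, pH 7.5; 50uM AOA control.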
GPT2 conf – confirmation of human GPT2 inhibitors; shares compounds with GPT2 inh; GPT2 enzyme, coupled Amplex Red pyruvate fluorescence; Potency, µM, most hits filed as inhibitors; hit rate 90% among 95; AID 1671187
Each line names hits and unclear results; the compound was inactive in the other large screens (follow-up assays come after a bar, where shown); ! = repeats disagree. Most compounds without a hit are left out; they make up all but 0.82% or so of the library. Unless noted, calls come from the whole dose curve; as a rule, active = well fitted inhibition curve with a large enough effect; inconclusive = small, poorly fitted or top-dose-only effect; inactive = flat fitted curve, though single readings scatter.

c1ccc(Nc2cc3c(cn2)NCCN(Cc2ccccn2)C3)cc1	none | GPT2 conf 3.5
Cc1ccc(CSc2oc(-c3ccco3)nc2S(=O)(=O)c2ccc(Cl)cc2)cc1	none (no result: GPT2 inh)
c1ccc(CCN2CCNc3cc(Nc4ccc(N5CCOCC5)cc4)ncc3C2)cc1	GPT2 inh 14µM | GPT2 conf 6.3
O=[N+]([O-])c1ccc(O)c2ncccc12	none
C=CC(=O)Nc1cccc(Oc2nc(Nc3ccc(N4CCN(C)CC4)cc3OC)ncc2Cl)c1	GPT2 inh inconclusive
COc1cc(N2CCC(C(N)=O)CC2)ccc1Nc1nc(N)c(Cl)c(Nc2ccccc2S(=O)(=O)C(C)C)n1	GPT2 inh 1.4µM (no result: IP6K1 inh) | GPT2 conf 3.9
O=Cc1ccc(-c2cc(C(F)(F)F)ccc2Cl)cc1	none
COc1ccc(NC2CCCN(CC(=O)Nc3ccc(C)cn3)C2)cc1 (configuration not stated)	GPT2 inh inconclusive | GPT2 conf 5.4
Oc1ccccc1CN1CCNc2cc(Nc3ccccc3)ncc2C1	none
COC[C@H]1C[C@@H](NC(=O)Nc2ccccc2)[C@H](O)[C@@H]1O	none
NC(=O)CCNC(=O)[C@@]1(O)C[C@@H](O)[C@H](O)[C@@H](NC(=O)c2ccc(F)c(Cl)c2)C1	none
COCCOCC(=O)N1CC(Oc2ccc(-c3noc(-c4ccccc4)n3)cc2)C1	none
COCCn1c(=O)c(C(=O)N2CCN(C(=O)Nc3ccccc3)CC2)nc2cccnc21	none
CN(C)CCNC(=O)c1n[nH]c2c1CN(C(=O)c1cc(F)ccc1Cl)CC2	none
Oc1ccccc1CN1CCNc2cnc(Nc3ccccc3)cc2C1	GPT2 inh 6.3µM | GPT2 conf 6.3
CC1C=CC(C)N1c1ncnc2c1CN(C1CCCNCC1)C(=O)CN2C (configuration not stated)	none
COc1ccc(NC2CCCN(C(=O)c3ccccc3C(F)(F)F)C2)cc1OC (configuration not stated)	GPT2 inh inconclusive | GPT2 conf 3.9
Cc1ccc(NC(=O)Cn2c(=O)nc(-c3ccccc3F)c3cc(Cl)ccc32)c(Br)c1	none (no result: GPT2 inh)
O=C(NCc1ccnc2[nH]ccc12)c1ccccc1	none
Cc1cc(-c2nc3ncccc3[nH]2)c(C)[nH]1	none
CCOC(=O)CN1C(=O)CN(S(C)(=O)=O)CCC(OC)c2ccccc21 (configuration not stated)	none (no result: GPT2 inh)
O=C(C[C@@H]1CCNC[C@@H]1Cc1cc(CSc2ccccc2)on1)N1CCN(c2ccccc2)CC1	none
COc1ccc(NC2CCCN(C(=O)c3cc(C(C)=O)n[nH]3)C2)cc1OC (configuration not stated)	GPT2 inh inconclusive
O=C(Nc1cccc2ccccc12)O[C@@H]1CO[C@H]2[C@@H]1OC[C@@H]2NC(=S)Nc1ccc(Cl)cc1	none
O=C1NC2CCCCC2=C1CC(=O)N1CCCCC1 (configuration not stated)	none
CN1CCN(C)c2cc(Nc3ccc(N4CCOCC4)cc3)ncc2C1	none (no result: IP6K1 inh, GPT2 inh) | GPT2 conf 7
COc1ccc(-c2nn(-c3ccccc3C)c(OC(C)=O)c2-c2ccc(NC(C)=O)cc2)cc1OC	none
OCCN(CCO)c1nc(N2CCCCC2)c2nc(N(CCO)CCO)nc(N3CCCCC3)c2n1	GPT2 inh 6.3µM! | GPT2 conf 1.7
CC(C)NCC(O)c1cc(O)cc(O)c1 (configuration not stated)	GPT2 inh inconclusive
COc1ccc(CN2CCNc3cnc(Nc4ccccc4)cc3C2)cc1O	GPT2 inh inconclusive | GPT2 conf 5
Cc1ccc(C(=O)NC2CCCN(c3cc(-c4ccccc4)[nH]n3)C2)cc1 (configuration not stated)	none
CCOc1cccc(C(=O)Nc2ccc(-c3nc4ncccc4o3)cc2C)c1	none (no result: GPT2 inh)
COc1cc(N2CCC(N3CCN(C)CC3)CC2)ccc1Nc1ncnc(Nc2ccccc2S(=O)(=O)C(C)C)n1	GPT2 inh 4.3µM! | GPT2 conf 1.5
Cn1ccc2cc(NCc3nnc(C(=O)N4CCC[C@@H]4CN4CCCC4)n3-c3ccccc3)ccc21	GPT2 inh inconclusive | GPT2 conf inconclusive
CCc1ccccc1NC(=O)N1CCC(N(CCC(C)C)C2CCOCC2)CC1	none
COc1cc(N2CCC(O)CC2)ccc1Nc1cc(Nc2ccccc2S(=O)(=O)C(C)C)c2cc[nH]c2n1	GPT2 inh 3.4µM! | GPT2 conf 3.4
Cc1cc(=O)n(CC(=O)NC(C)CCc2ccccc2)c(N2CCOCC2)n1 (configuration not stated)	none
CCCn1ncc(N2CCC(C(=O)N(CCCOC)Cc3ccc4c(c3)CCCN4CC)CC2)cc1=O	GPT2 inh 10µM | GPT2 conf 1.7
